The values below come from ChEMBL document CHEMBL4296182, “CO-ADD screening of NIH NCI Diversity Set V”.

The structures appear in SMILES notation. For part of these data: Results with a measured potency or affinity are listed apart.

One experiment concerns Staphylococcus aureus. The experiment in a line: Antibacterial activity against Staphylococcus aureus MRSA ATCC 43300 (CO-ADD:GP_020); MIC in CAMBH media using NBS plates, by Resazurin F(560/590). Type of experiment: functional. Particulars: Concentration 20 uM, ASSAY_TEST Inhibition of Bacterial Growth, detection method Resazurin, Fluorescence (ex560/em590), MEDIA CAMHB, plate type 384well, CORNING #3640, time 18 hr. A general note: Resazurin is reduced to fluorescent resorufin, in cell work by metabolically active cells.

A further experiment deals with Acinetobacter baumannii. The experiment in a line: Antibacterial activity against Acinetobacter baumannii ATCC 19606 (CO-ADD:GN_034); MIC in CAMBH media using NBS plates, by Resazurin F(560/590). Type of experiment: functional. Particulars: Concentration 20 uM, ASSAY_TEST Inhibition of Bacterial Growth, detection method Resazurin, Fluorescence (ex560/em590), MEDIA CAMHB, plate type 384well, CORNING #3640, time 18 hr.

For another experiment, the system named is Escherichia coli. The experiment in a line: Antibacterial activity against Escherichia coli ATCC 25922 (CO-ADD:GN_001); MIC in CAMBH media using NBS plates, by Resazurin F(560/590). The settings on record: Concentration 20 uM, ASSAY_TEST Inhibition of Bacterial Growth, detection method Resazurin, Fluorescence (ex560/em590), MEDIA CAMHB, plate type 384well, CORNING #3640, time 18 hr. Type of experiment: functional.

The next experiment has as its system Klebsiella pneumoniae. Particulars: Concentration 20 uM; ASSAY_TEST Inhibition of Bacterial Growth; detection method Absorption (OD600); MEDIA CAMHB; plate type 384well; NBS; CORNING #3640; time 18 hr.
In another experiment the test system is Candida albicans. The settings on record: 20 µM.
The test system of a further experiment is Cryptococcus neoformans. Particulars: Concentration 20 uM; ASSAY_TEST Inhibition of Fungal Growth; detection method Resazurin; Absorption (OD600-OD570); plate type 384well; NBS; CORNING #3640.

One may read the Inhibition as the drop in the measured response relative to a control, in per cent. As to `CCCCCCCCCCCCC(NC(C)=O)(C(=O)OCC)C(=O)OCC`, the Inhibition with Staphylococcus aureus is 14.33%; with Acinetobacter baumannii, 7.7%; in the experiment with Escherichia coli, 5.2%; in the experiment on Klebsiella pneumoniae, 18.57%; in the experiment on Candida albicans it was 7.18%; in the experiment with Cryptococcus neoformans it was -2.7%.

Turning to `Cc1ccc(NC(=O)N2CCCCC2)cc1NC(=O)N1CCCCC1`, the Inhibition in the experiment on Staphylococcus aureus was -1.56%; in the experiment on Acinetobacter baumannii, 7.43%; in the experiment with Escherichia coli it was 3.01%; with Klebsiella pneumoniae, 16.93%; in the experiment on Candida albicans, 3.17%; in the experiment with Cryptococcus neoformans it was 1.83%.

`O=C1OC(CN(Cc2ccccc2)Cc2ccccc2)CN1/N=C/c1ccc([N+](=O)[O-])o1` (centres undefined): the Inhibition with Staphylococcus aureus was -19.95%; in the experiment with Acinetobacter baumannii it was -14.51%; with Escherichia coli, 10.29%; in the experiment with Klebsiella pneumoniae, 6.15%; in the experiment with Candida albicans it was 10.5%; in the experiment with Cryptococcus neoformans, -4.47%.

`O=C(Nc1ccc(F)cc1)OCCOc1ccc([N+](=O)[O-])cc1`: the Inhibition in the experiment with Staphylococcus aureus was 6.26%; in the experiment on Acinetobacter baumannii it was 5.22%; with Escherichia coli it was -7.06%; with Klebsiella pneumoniae, 8.41%; in the experiment with Candida albicans, 4.71%; in the experiment on Cryptococcus neoformans, -9.23%.

With `O=C(O)CCC1(c2ccccc2)NC(=O)NC1=O` (centres undefined), the Inhibition with Staphylococcus aureus was 11.61%; in the experiment with Acinetobacter baumannii, -12.39%; with Escherichia coli, 7.41%; with Klebsiella pneumoniae it was 2.37%; with Candida albicans, -1.18%; with Cryptococcus neoformans it was -9.46%.

With `N#CC1=C2CCCCC2(O)NC1=O` (centres undefined), the Inhibition in the experiment with Staphylococcus aureus is 6.52%; in the experiment with Acinetobacter baumannii it was -3.34%; in the experiment on Escherichia coli, 7.41%; in the experiment on Klebsiella pneumoniae, 2.61%; with Candida albicans it was -0.03%; in the experiment on Cryptococcus neoformans, -5.83%.

Take `CC1(C)N=C(N)N=C(N)N1c1ccc(OCCCOc2ccccc2)c(Cl)c1.CCS(=O)(=O)O`: the Inhibition in the experiment with Staphylococcus aureus is 10.6%; with Acinetobacter baumannii, -13.57%; with Escherichia coli, 15.29%; in the experiment on Klebsiella pneumoniae, 12.4%; in the experiment on Candida albicans it was -0.44%; in the experiment with Cryptococcus neoformans it was -3.49%.

On to `CC(C)(C)c1ccc(C(=O)Nc2ccc(S(N)(=O)=O)cc2)cc1`, for which the Inhibition is 29.14% with Staphylococcus aureus; 5.57% in the experiment with Acinetobacter baumannii; 7.06% in the experiment with Escherichia coli; 7.59% with Klebsiella pneumoniae; 2.9% in the experiment on Candida albicans; -15.62% in the experiment with Cryptococcus neoformans.

`COc1ccc(NC(=O)N2CCN(C(=O)Nc3ccc(OC)cc3)CC2)cc1`: the Inhibition in the experiment on Staphylococcus aureus was 0.79%; in the experiment with Acinetobacter baumannii, 9.56%; in the experiment on Escherichia coli, -5.74%; in the experiment with Klebsiella pneumoniae, 5.35%; in the experiment on Candida albicans, -1.52%; in the experiment with Cryptococcus neoformans, 3.31%.

As to `Nc1c(Cl)ncnc1NCCO`, the Inhibition in the experiment with Staphylococcus aureus is -0.51%; in the experiment with Acinetobacter baumannii, -7.14%; in the experiment with Escherichia coli, 3.3%; with Klebsiella pneumoniae it was 8.13%; with Candida albicans, 2.14%; in the experiment on Cryptococcus neoformans, -0.36%.

With `Cc1c2cnccc2c(C)c2c1c1ccccc1n2CCOC(=O)c1ccccc1`, the Inhibition in the experiment on Staphylococcus aureus is -1.71%; in the experiment on Acinetobacter baumannii, 14.72%; with Escherichia coli, 4.49%; in the experiment on Klebsiella pneumoniae it was 5.61%; with Candida albicans it was 22.1%; in the experiment on Cryptococcus neoformans, -19.42%.

As for `CNC(=O)OCN1C(=O)C2CC=CCC2C1=O` (centres undefined), the Inhibition in the experiment on Staphylococcus aureus was 7.25%; with Acinetobacter baumannii, -15.92%; with Escherichia coli, 10%; in the experiment with Klebsiella pneumoniae, 2.19%; in the experiment on Candida albicans, -1.86%; in the experiment with Cryptococcus neoformans, -13.88%.

Regarding `Cc1cc(-n2cnc3c(O)ncnc32)ccc1N`, the Inhibition in the experiment on Staphylococcus aureus is 0.18%; in the experiment on Acinetobacter baumannii, -17.95%; in the experiment with Escherichia coli, 5.61%; with Klebsiella pneumoniae it was 1.65%; in the experiment with Candida albicans, 1.13%; with Cryptococcus neoformans it was -8.1%.

Take `Cc1ccc(/N=N/c2c(O)c3ccccc3[nH]c2=O)c(S(=O)(=O)N(C)C)c1`: the Inhibition is 12.78% in the experiment with Staphylococcus aureus; 7.24% in the experiment with Acinetobacter baumannii; 9.06% in the experiment with Escherichia coli; 6.43% in the experiment with Klebsiella pneumoniae; -0.31% in the experiment on Candida albicans; -5.24% with Cryptococcus neoformans.

Consider `NC(CC(=O)Nc1cc(C(F)(F)F)ccc1Cl)=NO`, for which the Inhibition was 9.76% in the experiment with Staphylococcus aureus; -1.74% in the experiment on Acinetobacter baumannii; -6.61% in the experiment on Escherichia coli; 22.22% in the experiment on Klebsiella pneumoniae; 3.79% with Candida albicans; -11.78% in the experiment on Cryptococcus neoformans.

For the molecule `CSC(=O)NC(=O)NC(=O)c1ccc([N+](=O)[O-])cc1`, the Inhibition with Staphylococcus aureus was 9.19%; in the experiment with Acinetobacter baumannii, 0.18%; in the experiment with Escherichia coli, 3.52%; in the experiment on Klebsiella pneumoniae it was 12.66%; in the experiment with Candida albicans, -0.48%; in the experiment on Cryptococcus neoformans, 44.26%.

For `C=CCC(CC)C(=O)NC(=O)N1CCCc2ccccc21` (centres undefined), the Inhibition with Staphylococcus aureus is -2.1%; in the experiment on Acinetobacter baumannii, 11.89%; in the experiment on Escherichia coli, -1.31%; in the experiment on Klebsiella pneumoniae it was 11.1%; in the experiment with Candida albicans it was 4.92%; with Cryptococcus neoformans, -1.85%.

As to `Cc1n[nH]c2nc(N)nn2c1=O`, the Inhibition is -4.36% in the experiment on Staphylococcus aureus; -0.91% with Acinetobacter baumannii; 10.78% with Escherichia coli; -2.02% in the experiment on Klebsiella pneumoniae; -3.85% in the experiment on Candida albicans; -10.19% with Cryptococcus neoformans.

As for `COc1ccc2c(c1)C(=O)C1NC(=O)NC(=O)C1(Br)N2` (centres undefined), the Inhibition in the experiment on Staphylococcus aureus is 19.24%; in the experiment with Acinetobacter baumannii it was -10.78%; with Escherichia coli, 15.57%; in the experiment on Klebsiella pneumoniae it was 4.36%; in the experiment with Candida albicans, -1.05%; with Cryptococcus neoformans, -13.08%.

For the molecule `O=C1c2cccc3cc([N+](=O)[O-])cc(c23)C(=O)N1CCN1CCCC1` [PINAFIDE], the Inhibition is -1.04% in the experiment on Staphylococcus aureus; 10.65% in the experiment on Acinetobacter baumannii; -8.19% with Escherichia coli; 5.33% in the experiment on Klebsiella pneumoniae; 0.21% in the experiment with Candida albicans; -7.33% in the experiment on Cryptococcus neoformans.

As to `CCC(C)Oc1nc2c(c(=O)n(C)c(=O)n2C)n1C` (centres undefined), the Inhibition was -1.77% in the experiment with Staphylococcus aureus; -5.34% in the experiment with Acinetobacter baumannii; 12.06% in the experiment with Escherichia coli; 2.01% in the experiment with Klebsiella pneumoniae; 1.02% with Candida albicans; -11.56% with Cryptococcus neoformans.

Consider `COC(=O)c1ccc(Cn2cnc3c(Cl)ncnc32)cc1`, for which the Inhibition with Staphylococcus aureus is -16.45%; in the experiment on Acinetobacter baumannii, 0.57%; in the experiment on Escherichia coli, -10.62%; in the experiment on Klebsiella pneumoniae it was 2.87%; in the experiment with Candida albicans, -1.99%; with Cryptococcus neoformans, 15.29%.

Turning to `O=C(c1ccccc1)C1N=NCC1c1ccc(Cl)cc1` (centres undefined), the Inhibition in the experiment with Staphylococcus aureus is 21.05%; in the experiment with Acinetobacter baumannii it was 1.64%; in the experiment with Escherichia coli it was 18.84%; in the experiment on Klebsiella pneumoniae, 8.27%; with Candida albicans, 8.01%; with Cryptococcus neoformans, -11.46%.

Regarding `Cc1cccc(Nc2sc(C(=O)c3cc4cc(Cl)ccc4o3)c(N)c2C#N)c1`, the Inhibition was 1.46% with Staphylococcus aureus; -13.03% in the experiment with Acinetobacter baumannii; 6.28% in the experiment with Escherichia coli; 5.96% in the experiment on Klebsiella pneumoniae; 0.06% with Candida albicans; 37.64% in the experiment with Cryptococcus neoformans.
